Screening data deposited in PubChem BioAssay by National Center for Advancing Translational Sciences (NCATS).
Shiga inhibitor: A qHTS for Small Molecule Inhibitors of Shiga Toxin. inhibition, % at 38.7 µM. Vero cells, Shiga toxin protein synthesis inhibition reporter. actives 9.2% (n = 290,000); in the data active means inhibition mostly above about 28%, no sharp cut-off; inactive means mostly below about 43%; further: 0% is about no effect
Pf growth 48h: Primary qHTS for delayed death inhibitors of the malarial parasite plastid, 48 hour incubation; P. falciparum luciferase growth in erythrocytes, 48 h; Potency, µM (doses to about 28.7 µM), for inactives: at the top dose activity change, negative = inhibition, actives largely listed as inhibitors; actives 5.9% (n = 310,000); active means well fitted inhibition curve with a large enough effect; inconclusive means small, poorly fitted or top-dose-only effect, or another doubt; inactive means no such curve, though single readings can be large or run the other way; further: potency means the concentration at half of the fitted maximal effect; on the % scale 0 is the no-effect control and ±100 the full control effect
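Read-out is firefly luciferase luminescence from an integrated reporter in P. falciparum, so falling signal marks reduced parasite growth. Infected erythrocytes were at 2% hematocrit and 0.1% parasitemia (final) in Albumax-supplemented RPMI 1640.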
CHX counter: Cycloheximide Counterscreen for Small Molecule Inhibitors of Shiga Toxin | cell reporter, cycloheximide protein synthesis inhibition counterscreen | max response, % | actives 12% (n = 300,000) | AID 2314, 2010; in the data active means max response mostly above about 13%, no sharp cut-off; inactive means mostly below about 14%; further: read at 38.3 µM for the half of the compounds with a filed dose; 0% is about no effect
NS1 function inh: qHTS Assay for Inhibitors of Influenza NS1 Protein Function; Potency, µM (doses to about 46.1 µM), inactives show at the highest dose activity, positive = more growth; actives 0.4% (n = 270,000); further: potency means the concentration at half of the fitted maximal effect; actives are rising curves; nearly all actives have a fitted effect of over 50% in size
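Compounds were scored for reversing the slow growth caused by influenza A NS1 in S. cerevisiae, measured by optical density at 600 nm. Assay medium contained 2% galactose at pH 6.0; NS1-free yeast of the same strain were the positive control.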
Pf growth 96h: Primary qHTS for delayed death inhibitors of the malarial parasite plastid, 96 hour incubation; Potency, µM (titrated, usually from 28.7 µM), without a hit: at the highest dose activity change, negative = inhibition, most hits filed as inhibitors; actives 6.9% (n = 320,000); P. falciparum luciferase reporter growth, 96 h; AID 504834, 2011; active means well fitted inhibition curve with a large enough effect; inconclusive means small, poorly fitted or top-dose-only effect, or another doubt; inactive means no such curve, though single readings can be large or run the other way; further: potency means the concentration at half of the fitted maximal effect; on the % scale 0 is the no-effect control and ±100 the full control effect
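Readout is luminescence from an integrated firefly luciferase in P. falciparum. Red cells, 2% hematocrit and 0.05% parasitemia final, were cultured with compound through two parasite generations (96 hours) at 37 C, 5% CO2.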
SARS PLpro yeast: qHTS of Yeast-based Assay for SARS-CoV PLP; actives 0.19% (n = 330,000); S. cerevisiae expressing SARS-CoV PLpro, growth rescue; Potency, µM (series often up to 32.9 µM), without a hit: top-dose activity, positive = growth rescue, actives largely listed as activators; further: potency means the concentration at half of the fitted maximal effect; 0% is about no effect; nearly all actives have a fitted effect of over 55% in size
Numbers without * were called inactive. Most compounds without a hit are left out; they make up all but 21% or so of the library. Unless noted, the call rests on the fitted dose curve.

Screening Cc1ccc(Cn2nc(C)c(C(=O)NCC(c3cccs3)N3CCOCC3)c2Cl)cc1 (configuration not stated) returned Pf growth 48h 12µM* and Pf growth 96h inconclusive.
Cc1nc(Cl)c(C(=O)NCCc2ccccc2)c(C)c1[N+](=O)[O-] was read as Shiga inhibitor 17, Pf growth 48h -14%, CHX counter 0, NS1 function inh -2%, Pf growth 96h -12% and SARS PLpro yeast 1%.
Screening O=C(CN1C(=O)c2cccc3cccc1c23)NC1CCCC1 returned Shiga inhibitor 4, Pf growth 48h 18%, CHX counter 11, NS1 function inh 1%, Pf growth 96h -17% and SARS PLpro yeast -2%.
`CCCC(c1nnnn1C1CCCCC1)N1CCN(C2CCCC2)CC1` (configuration not stated) gave Shiga inhibitor -12, Pf growth 48h -3%, CHX counter -6, NS1 function inh -3% and SARS PLpro yeast 0%.
For COC(=O)Cc1ccc(NC(=S)Nc2ccc(N3CCOCC3)cc2)cc1 the results were Shiga inhibitor -3, Pf growth 48h -2%, CHX counter -3, NS1 function inh 6%, Pf growth 96h inconclusive and SARS PLpro yeast -1%.
`COc1ccc(COC(=O)c2sc3nc4n(c(=O)c3c2C)CCC4)cc1` gave Pf growth 48h 9.3µM*, Pf growth 96h inconclusive and SARS PLpro yeast 4%.
`COC(=O)CSc1nnc(-c2cnccn2)n1C` gave Shiga inhibitor 2, Pf growth 48h -15%, CHX counter -6, NS1 function inh 1% and SARS PLpro yeast 9%.
Screening Cc1ccc(Nc2nnc(SCC(=O)c3ccc(O)cc3O)s2)cc1 returned Shiga inhibitor 16, Pf growth 48h inconclusive, CHX counter 16, NS1 function inh inconclusive, Pf growth 96h 2.1µM* and SARS PLpro yeast 2%.
For c1ccc(Nc2cccc(Nc3ccccc3)n2)cc1 the results were Shiga inhibitor 55*, CHX counter 34*, NS1 function inh -142%, Pf growth 96h -55% and SARS PLpro yeast -34%.
CCc1ccc(N(C(=O)C(F)(F)F)C(C(=O)NC2CCCCC2)c2ccncc2)cc1 (configuration not stated) was read as Shiga inhibitor -1, Pf growth 48h 13µM*, CHX counter -2, NS1 function inh 7%, Pf growth 96h 2.6µM* and SARS PLpro yeast -2%.
COc1ccccc1C1CC(c2ccco2)=NN1c1ccccc1 (configuration not stated) was read as Shiga inhibitor -12, Pf growth 48h inconclusive, CHX counter -3, NS1 function inh 11%, Pf growth 96h -4% and SARS PLpro yeast -33%.
Cc1ccc(NC(=O)Nc2cccc(Cl)c2)c(C(=O)O)c1 was read as Shiga inhibitor 56, Pf growth 48h 39%, CHX counter 24*, NS1 function inh 0%, Pf growth 96h 12% and SARS PLpro yeast 0%.
For Oc1ccc2ccccc2c1C=Nc1ccccc1Br the results were Shiga inhibitor -7, Pf growth 48h 2%, CHX counter 1, NS1 function inh 9%, Pf growth 96h 18% and SARS PLpro yeast 1%.
COc1cccc(C(=O)NN=C2CCCC2)c1 was read as Shiga inhibitor 67*, Pf growth 48h 18%, CHX counter 38*, NS1 function inh 5%, Pf growth 96h inconclusive and SARS PLpro yeast -4%.
Screening COc1cccc(/C=N/NC(=O)c2ccc3nc[nH]c3c2)c1O returned Shiga inhibitor 31, Pf growth 48h inconclusive, CHX counter 0, NS1 function inh -1%, Pf growth 96h -28% and SARS PLpro yeast 0%.
Screening COc1ccc(/C=N/OCC(=O)Nc2cc(C)on2)cc1OC returned Shiga inhibitor -5, Pf growth 48h 7%, CHX counter 6, NS1 function inh -3%, Pf growth 96h 13% and SARS PLpro yeast inconclusive.
For Cc1c(C(=O)N2CCOCC2)c(S(=O)(=O)Nc2ccccc2)c(C)n1C the results were Shiga inhibitor -5, Pf growth 48h 9%, CHX counter -1, NS1 function inh -4%, Pf growth 96h inconclusive and SARS PLpro yeast -7%.
`N#Cc1c(-c2ccccc2)nc2n(-c3ccccc3)nc(C(=O)Nc3ccccc3)n2c1=O` gave Shiga inhibitor 17, CHX counter -2, NS1 function inh -6%, Pf growth 96h 0.74µM* and SARS PLpro yeast 10%.
`Nc1nc(SCC(=O)c2cc(F)ccc2F)n[nH]1` gave Shiga inhibitor -1, Pf growth 48h 0%, CHX counter 3, NS1 function inh 18%, Pf growth 96h 2% and SARS PLpro yeast -4%.
For COc1ccc(NC(=O)N2CCc3ccccc32)cc1 the results were Shiga inhibitor 38, Pf growth 48h 126%, CHX counter 29*, NS1 function inh -47% and SARS PLpro yeast -15%.
`OC[C@@H]1[C@@H](c2ccc(Cl)cc2)C(c2ccc(F)cc2)=NN1c1ccccc1` gave Shiga inhibitor inactive, CHX counter 0 and SARS PLpro yeast -80%.
Cc1ccc(C)c(OCCC(=O)OC(C)C(=O)Nc2c(C)n(C)n(-c3ccccc3)c2=O)c1 (configuration not stated) was read as Pf growth 48h -3%, Pf growth 96h 13% and SARS PLpro yeast -5%.
`CCOC(=O)Cn1nc(C)c2ccccc2c1=O` gave Shiga inhibitor 36, Pf growth 48h 16%, CHX counter -3, NS1 function inh 9% and SARS PLpro yeast 1%.
Screening NC(=O)c1ccsc1NC(=O)c1cc(=O)c2ccccc2o1 returned Shiga inhibitor 38, Pf growth 48h 230%, CHX counter 44*, NS1 function inh 33%, Pf growth 96h 68% and SARS PLpro yeast -7%.
`COc1ccccc1NS(=O)(=O)c1cccc(C(=O)NN=C2CCCC2)c1` gave Shiga inhibitor 26, Pf growth 48h -15%, CHX counter 2, Pf growth 96h -13% and SARS PLpro yeast 0%.
`O=[N+]([O-])c1cccc(/C=C/c2nc(C=Nc3ccc4ccccc4c3)c(O)o2)c1` gave Shiga inhibitor -8, Pf growth 48h 37%, CHX counter -1, NS1 function inh 19%, Pf growth 96h 196% and SARS PLpro yeast 5%.
